The text below walks through data of ChEMBL document CHEMBL2218924, “A broad activity screen in support of a chemogenomic map for kinase signalling research and drug discovery” (Biochem J, 2013).

The target of assay [1] is T1, Ephrin type-B receptor 1 (Homo sapiens) (UniProt P54762).
T1 sequence (whole entry): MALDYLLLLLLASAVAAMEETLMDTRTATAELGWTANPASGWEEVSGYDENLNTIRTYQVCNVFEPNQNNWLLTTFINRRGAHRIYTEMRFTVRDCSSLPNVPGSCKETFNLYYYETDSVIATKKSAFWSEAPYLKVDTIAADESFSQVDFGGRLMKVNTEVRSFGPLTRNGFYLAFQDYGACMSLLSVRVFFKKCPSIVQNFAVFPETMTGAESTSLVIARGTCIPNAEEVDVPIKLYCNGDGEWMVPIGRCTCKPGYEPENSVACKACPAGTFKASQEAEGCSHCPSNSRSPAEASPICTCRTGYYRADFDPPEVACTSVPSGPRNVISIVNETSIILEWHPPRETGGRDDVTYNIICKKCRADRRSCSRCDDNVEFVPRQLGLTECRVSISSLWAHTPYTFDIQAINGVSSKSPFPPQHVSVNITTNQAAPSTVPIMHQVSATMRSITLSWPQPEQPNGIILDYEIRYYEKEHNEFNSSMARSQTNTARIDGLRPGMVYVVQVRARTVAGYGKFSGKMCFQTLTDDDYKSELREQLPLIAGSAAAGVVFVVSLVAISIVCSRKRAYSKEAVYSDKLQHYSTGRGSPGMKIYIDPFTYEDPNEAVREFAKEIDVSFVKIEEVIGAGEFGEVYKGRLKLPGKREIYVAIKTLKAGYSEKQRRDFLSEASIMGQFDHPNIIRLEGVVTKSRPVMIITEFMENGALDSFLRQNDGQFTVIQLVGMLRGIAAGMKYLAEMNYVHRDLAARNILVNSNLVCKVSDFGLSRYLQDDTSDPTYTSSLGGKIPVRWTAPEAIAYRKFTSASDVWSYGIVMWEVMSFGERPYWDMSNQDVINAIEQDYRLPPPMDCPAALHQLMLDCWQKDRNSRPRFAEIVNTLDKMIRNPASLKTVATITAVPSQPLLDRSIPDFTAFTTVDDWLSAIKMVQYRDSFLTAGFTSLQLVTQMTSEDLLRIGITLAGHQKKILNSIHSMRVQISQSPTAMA
As to conditions: at 10 µM; call rule not given here.

The target in assay [2] is T2, Ephrin type-B receptor 2 (Homo sapiens) (UniProt P29323).
T2 sequence (whole entry): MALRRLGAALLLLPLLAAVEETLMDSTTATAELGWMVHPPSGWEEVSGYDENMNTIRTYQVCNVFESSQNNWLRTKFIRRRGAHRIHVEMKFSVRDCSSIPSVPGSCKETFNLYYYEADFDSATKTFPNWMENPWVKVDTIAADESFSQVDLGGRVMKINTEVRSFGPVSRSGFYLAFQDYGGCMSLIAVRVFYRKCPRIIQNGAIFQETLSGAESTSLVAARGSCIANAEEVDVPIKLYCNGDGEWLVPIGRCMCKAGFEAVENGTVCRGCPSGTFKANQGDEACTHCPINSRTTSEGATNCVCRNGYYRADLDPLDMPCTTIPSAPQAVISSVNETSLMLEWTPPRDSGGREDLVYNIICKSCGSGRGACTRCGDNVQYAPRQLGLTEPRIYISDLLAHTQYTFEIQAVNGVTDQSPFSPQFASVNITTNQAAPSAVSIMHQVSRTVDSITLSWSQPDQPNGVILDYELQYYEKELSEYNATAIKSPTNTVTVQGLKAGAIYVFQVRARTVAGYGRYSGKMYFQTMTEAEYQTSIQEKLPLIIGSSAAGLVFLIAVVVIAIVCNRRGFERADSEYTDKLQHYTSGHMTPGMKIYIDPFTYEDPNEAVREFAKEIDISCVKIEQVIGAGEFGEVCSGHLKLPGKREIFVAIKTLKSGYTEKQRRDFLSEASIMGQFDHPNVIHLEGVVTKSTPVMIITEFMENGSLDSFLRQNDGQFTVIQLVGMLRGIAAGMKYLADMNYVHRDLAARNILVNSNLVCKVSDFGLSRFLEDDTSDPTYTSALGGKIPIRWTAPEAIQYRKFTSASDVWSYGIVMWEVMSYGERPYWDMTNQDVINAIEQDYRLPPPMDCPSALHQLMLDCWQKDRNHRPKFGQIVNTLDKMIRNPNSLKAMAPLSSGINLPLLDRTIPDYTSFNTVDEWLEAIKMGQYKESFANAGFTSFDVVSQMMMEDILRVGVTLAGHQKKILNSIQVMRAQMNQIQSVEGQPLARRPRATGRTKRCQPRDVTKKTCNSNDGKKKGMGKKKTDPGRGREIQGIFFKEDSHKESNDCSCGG
As to conditions: at 1 µM.

Assay [3] concerns the target T2, Ephrin type-B receptor 2 (Homo sapiens). The note with it: at 10 µM.
The target of assay [4] is T3, Ephrin type-B receptor 3 (Homo sapiens) (UniProt P54753).
T3 sequence (whole entry): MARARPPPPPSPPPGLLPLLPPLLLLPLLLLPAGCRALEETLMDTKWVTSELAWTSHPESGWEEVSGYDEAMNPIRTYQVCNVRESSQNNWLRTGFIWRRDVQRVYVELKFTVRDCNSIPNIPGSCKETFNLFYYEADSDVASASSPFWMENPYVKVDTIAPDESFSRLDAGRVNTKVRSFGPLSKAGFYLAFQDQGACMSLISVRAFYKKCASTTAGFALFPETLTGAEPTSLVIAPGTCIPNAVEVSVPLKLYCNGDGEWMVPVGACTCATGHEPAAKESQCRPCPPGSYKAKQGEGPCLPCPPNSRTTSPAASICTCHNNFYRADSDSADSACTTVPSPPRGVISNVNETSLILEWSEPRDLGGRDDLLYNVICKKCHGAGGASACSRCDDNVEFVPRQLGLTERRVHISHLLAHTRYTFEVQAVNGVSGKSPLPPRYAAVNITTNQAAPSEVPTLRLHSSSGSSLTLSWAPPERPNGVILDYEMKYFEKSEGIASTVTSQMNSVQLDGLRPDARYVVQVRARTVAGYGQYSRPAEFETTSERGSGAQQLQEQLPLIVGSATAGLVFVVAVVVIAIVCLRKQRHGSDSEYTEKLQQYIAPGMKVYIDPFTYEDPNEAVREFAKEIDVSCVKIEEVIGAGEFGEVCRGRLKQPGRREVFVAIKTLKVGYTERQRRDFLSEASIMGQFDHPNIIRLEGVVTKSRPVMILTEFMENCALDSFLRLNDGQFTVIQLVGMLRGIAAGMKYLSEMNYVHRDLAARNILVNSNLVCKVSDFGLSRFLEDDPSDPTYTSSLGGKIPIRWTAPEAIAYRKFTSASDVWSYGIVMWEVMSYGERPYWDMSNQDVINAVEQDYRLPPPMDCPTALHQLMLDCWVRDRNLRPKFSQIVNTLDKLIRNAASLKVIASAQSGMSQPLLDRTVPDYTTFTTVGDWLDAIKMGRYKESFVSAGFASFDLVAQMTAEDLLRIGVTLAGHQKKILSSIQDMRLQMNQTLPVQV
As to conditions: at 1 µM.

In assay [5] the target is T4, Ephrin type-B receptor 4 (Homo sapiens) (UniProt P54760).
T4 sequence (whole entry): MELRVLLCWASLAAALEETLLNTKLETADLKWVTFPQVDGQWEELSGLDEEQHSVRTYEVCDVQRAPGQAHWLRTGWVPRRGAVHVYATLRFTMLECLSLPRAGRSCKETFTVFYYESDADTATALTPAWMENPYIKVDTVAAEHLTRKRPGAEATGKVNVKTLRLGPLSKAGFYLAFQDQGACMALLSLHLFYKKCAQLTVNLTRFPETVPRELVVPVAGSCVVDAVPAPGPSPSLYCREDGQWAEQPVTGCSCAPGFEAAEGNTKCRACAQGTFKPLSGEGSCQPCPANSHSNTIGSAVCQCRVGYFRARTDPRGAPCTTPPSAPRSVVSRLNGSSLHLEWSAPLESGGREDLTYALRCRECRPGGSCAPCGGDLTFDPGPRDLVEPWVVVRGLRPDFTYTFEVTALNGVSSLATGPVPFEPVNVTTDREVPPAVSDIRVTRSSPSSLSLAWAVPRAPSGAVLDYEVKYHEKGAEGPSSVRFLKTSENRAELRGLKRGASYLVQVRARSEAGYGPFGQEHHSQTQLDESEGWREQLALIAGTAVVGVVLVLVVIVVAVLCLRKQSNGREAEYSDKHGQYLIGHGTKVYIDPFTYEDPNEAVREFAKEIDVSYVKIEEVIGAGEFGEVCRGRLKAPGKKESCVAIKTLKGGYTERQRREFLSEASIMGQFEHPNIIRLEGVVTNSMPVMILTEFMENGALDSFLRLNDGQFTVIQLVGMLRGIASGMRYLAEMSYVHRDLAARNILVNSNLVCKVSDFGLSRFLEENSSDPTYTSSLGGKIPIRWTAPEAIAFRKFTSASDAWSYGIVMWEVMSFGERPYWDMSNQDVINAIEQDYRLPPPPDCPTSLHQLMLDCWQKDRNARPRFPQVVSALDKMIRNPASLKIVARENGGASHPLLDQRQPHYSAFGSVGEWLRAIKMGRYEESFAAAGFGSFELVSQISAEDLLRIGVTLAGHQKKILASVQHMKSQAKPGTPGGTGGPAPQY
The note with it: at 1 µM.

Assay [6] deals with T4, Ephrin type-B receptor 4 (Homo sapiens). As to conditions: at 10 µM.
For assay [7], the target named is Receptor tyrosine-protein kinase erbB-4 (Homo sapiens) (UniProt Q15303). The note with it: at 1 µM.
The target is the same in assay [8]. As to conditions: at 10 µM.
Assay [9] deals with Focal adhesion kinase 1 (Homo sapiens) (UniProt Q05397). As to conditions: at 1 µM.
Assay [10] deals with T3, Ephrin type-B receptor 3 (Homo sapiens). The note with it: at 10 µM.

Chain of Receptor tyrosine-protein kinase erbB-4 (Homo sapiens) (Q15303 whole entry): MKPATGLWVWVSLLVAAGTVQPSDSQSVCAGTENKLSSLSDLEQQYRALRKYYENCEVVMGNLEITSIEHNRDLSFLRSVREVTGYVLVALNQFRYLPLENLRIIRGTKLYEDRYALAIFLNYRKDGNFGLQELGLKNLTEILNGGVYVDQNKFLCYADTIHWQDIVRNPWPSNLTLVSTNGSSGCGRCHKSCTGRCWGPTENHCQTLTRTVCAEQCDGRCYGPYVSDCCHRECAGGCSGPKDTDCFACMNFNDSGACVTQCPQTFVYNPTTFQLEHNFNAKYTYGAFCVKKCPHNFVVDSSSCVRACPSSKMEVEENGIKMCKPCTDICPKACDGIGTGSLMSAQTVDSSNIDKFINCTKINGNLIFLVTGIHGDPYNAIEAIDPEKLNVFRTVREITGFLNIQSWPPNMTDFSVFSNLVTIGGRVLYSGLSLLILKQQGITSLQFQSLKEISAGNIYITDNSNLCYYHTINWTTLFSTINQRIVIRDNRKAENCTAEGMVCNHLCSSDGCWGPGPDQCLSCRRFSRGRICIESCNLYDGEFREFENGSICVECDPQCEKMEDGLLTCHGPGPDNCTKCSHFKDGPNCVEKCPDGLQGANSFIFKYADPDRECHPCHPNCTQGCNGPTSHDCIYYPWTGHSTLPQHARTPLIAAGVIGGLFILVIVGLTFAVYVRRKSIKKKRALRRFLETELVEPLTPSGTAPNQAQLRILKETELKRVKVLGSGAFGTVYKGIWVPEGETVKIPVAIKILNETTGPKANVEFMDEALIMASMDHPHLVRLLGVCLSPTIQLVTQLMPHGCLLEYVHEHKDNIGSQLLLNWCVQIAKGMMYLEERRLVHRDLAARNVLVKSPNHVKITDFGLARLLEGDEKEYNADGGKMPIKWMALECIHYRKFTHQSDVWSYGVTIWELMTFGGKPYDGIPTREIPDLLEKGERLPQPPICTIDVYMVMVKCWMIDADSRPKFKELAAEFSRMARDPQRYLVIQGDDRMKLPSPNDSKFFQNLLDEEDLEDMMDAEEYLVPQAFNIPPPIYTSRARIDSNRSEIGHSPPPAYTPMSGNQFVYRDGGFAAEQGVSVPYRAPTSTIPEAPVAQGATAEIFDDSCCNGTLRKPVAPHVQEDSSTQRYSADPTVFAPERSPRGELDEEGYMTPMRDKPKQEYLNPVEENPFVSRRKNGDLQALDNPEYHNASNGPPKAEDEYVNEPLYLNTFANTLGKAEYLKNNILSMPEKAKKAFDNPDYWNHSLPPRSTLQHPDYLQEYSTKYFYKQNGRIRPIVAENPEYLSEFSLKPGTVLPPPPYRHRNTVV
Chain of Focal adhesion kinase 1 (Homo sapiens) (Q05397 2-1052 limits assumed): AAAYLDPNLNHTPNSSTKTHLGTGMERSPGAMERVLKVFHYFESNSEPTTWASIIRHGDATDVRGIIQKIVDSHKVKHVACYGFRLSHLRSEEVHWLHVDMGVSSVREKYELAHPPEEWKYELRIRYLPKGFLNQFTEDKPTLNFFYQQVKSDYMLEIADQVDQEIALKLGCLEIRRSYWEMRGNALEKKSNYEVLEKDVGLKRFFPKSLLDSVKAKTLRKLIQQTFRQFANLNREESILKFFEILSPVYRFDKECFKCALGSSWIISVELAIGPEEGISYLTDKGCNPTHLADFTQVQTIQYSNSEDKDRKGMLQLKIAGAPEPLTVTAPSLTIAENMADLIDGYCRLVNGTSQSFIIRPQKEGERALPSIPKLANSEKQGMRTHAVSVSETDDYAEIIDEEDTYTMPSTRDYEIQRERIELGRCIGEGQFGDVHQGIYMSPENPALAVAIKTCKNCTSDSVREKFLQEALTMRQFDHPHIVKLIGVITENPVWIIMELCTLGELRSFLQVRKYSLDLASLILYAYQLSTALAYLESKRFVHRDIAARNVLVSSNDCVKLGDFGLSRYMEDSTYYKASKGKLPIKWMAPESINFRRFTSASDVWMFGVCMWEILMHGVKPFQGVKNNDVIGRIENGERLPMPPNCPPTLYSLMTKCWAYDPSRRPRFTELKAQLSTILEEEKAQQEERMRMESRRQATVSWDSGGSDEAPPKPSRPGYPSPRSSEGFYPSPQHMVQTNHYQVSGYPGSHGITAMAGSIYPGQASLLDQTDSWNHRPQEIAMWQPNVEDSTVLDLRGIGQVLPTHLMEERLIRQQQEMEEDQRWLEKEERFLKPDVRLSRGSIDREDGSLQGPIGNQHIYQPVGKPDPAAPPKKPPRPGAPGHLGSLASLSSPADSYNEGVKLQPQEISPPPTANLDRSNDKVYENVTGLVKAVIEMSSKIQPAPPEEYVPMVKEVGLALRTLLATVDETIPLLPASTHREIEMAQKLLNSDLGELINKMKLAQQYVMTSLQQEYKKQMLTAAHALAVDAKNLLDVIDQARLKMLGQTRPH

As a reminder, the residual activity is the signal under treatment as a percentage of the control signal. `Cc1cc(Nc2nc(-c3ccccc3)nc3ccccc23)n[nH]1`: the residual activity in assay [1] was 17%; in [2], 100%; in assay [3] it was 48%; in [4], 111% (inactive); in [5], 75%; in assay [6], 20%. Further, the results for the residual activity in [7], in assay [8] and in [9] were 106%, 45% and 36%, respectively.
On to `CC(=O)c1ccc(N2CCOCC2)cc1O`, for which the residual activity in [1] is 101%; in assay [3], 106%; in assay [4], 105% (inactive); in assay [10], 107%; in assay [7], 93%; in assay [8], 107%.
Turning to `COc1cc2ncc(-c3ccccc3)nc2cc1OC`, the residual activity in assay [4] is 132% (inactive); in assay [10] it was 90%; in assay [5] it was 125%; in assay [6], 123%; in [7], 88%; in [8], 85%. In addition, the residual activity in assay [9] came out at 139%.
On to `C[C@@H](N)[C@H]1CC[C@H](C(=O)Nc2ccncc2)CC1`, for which the residual activity in assay [1] was 99%; in assay [2], 90%; in assay [3], 92%; in assay [4], 111% (inactive); in assay [10], 110%; in assay [5], 108%. Besides, the residual activity amounted to 102% in assay [6], 109% in assay [7], 113% in [8] and 104% in [9].
For `CC(C)n1cnc2c(NCc3ccccc3)nc(NCCCO)nc21`, the residual activity in assay [1] was 79%; in assay [2], 111%; in [3], 115%; in [4] it was 121% (inactive); in [10], 104%; in assay [5], 100%. The residual activity in assay [6] was determined as 88%; in assay [7] it was 52%; in assay [8] it was 45%; in [9] it was 97%.
Turning to `O=C1c2ccccc2-[n+]2ccc3c([nH]c4ccccc43)c21`, the residual activity in assay [1] is 85%; in [2] it was 114%; in [3], 116%; in assay [4], 100% (inactive); in assay [10], 96%; in assay [5], 92%. For the same molecule, the residual activity in assay [6] was determined as 84%; in assay [7], 69%; in assay [8] it was 67%; in assay [9], 95%.
With `COc1cc2ncnc(Nc3ccc(NC(=O)c4ccccc4)cc3)c2cc1OC`, the residual activity in assay [1] amounted to 83%; in [7], 35%; in [8], 6%; in assay [9] it was 142%.
As to `N#CC(C#N)=C(N)/C(C#N)=C/c1ccc(O)cc1`, the residual activity was found to be 116% in assay [5]; 119% in assay [6]; 95% in assay [7]; 76% in assay [8]; 132% in [9].
For `COc1cc2ncnc(N3CCN(C(=O)Nc4ccc(Oc5ccccc5)cc4)CC3)c2cc1OC`, the residual activity in [1] is 102%; in [2] it was 114%; in [4], 110% (inactive); in assay [10], 146%; in [5], 98%; in [6], 112%. In addition, the residual activity in assay [7] came to 100%; in assay [8] it was 145%; in assay [9] it was 108%.
